Assay results from PubChem BioAssay AID1845226 (National Center for Advancing Translational Sciences (NCATS), 2023).
Results filed as inconclusive are left out. Active and inactive are the calls of the source. Calls follow the shape of the dose curve; as a rule, active = well fitted inhibition curve with a large enough effect; inconclusive = small, poorly fitted or top-dose-only effect; inactive = no such curve, though single readings can be large or run the other way.

assay: Confirmatory fluorescence-based thiol-reactive (MSTI) qHTS assay for identification of artifact compounds; conditions: MSTI thiol-reactivity probe, 1 h; series mostly up to 39.2 µM; activity change, negative = inhibition: at the top concentration
Excerpt: PI: Alexander Tropsha Ph.D. UNC Eshelman School of Pharmacy University of North Carolina, Chapel Hill, North Carolina Hits from high-throughput screening (HTS) of chemical libraries are often false positives due to their interference with the assay detection technology. In response to this problem, we generated the largest publicly available library of chemical liabilities and developed a free webtool to predict HTS artifacts, both of which are described herein. More specifically, we generated, curated, and integrated HTS datasets for thiol reactivity, redox activity, and luciferase (firefly and nano) activity. Using these curated datasets, we developed and validated several Quantitative Structure-Interference Relationship (QSIR) models to predict nuisance behavior. […] These models were employed for virtual profiling of the National Center for Advancing Translational Science's (NCATS) in-house library, and 256 compounds for each assay were selected for the experimental validation of nuisance behavior. The BA for these external predictions ranged from 58 to 78% for compounds within the applicability domains of the models. […] The models developed in this study, along with aggregation models previously developed by our group (SCAM Detective) were implemented in "Liability Predictor," an online tool which may be used as part of chemical library design or for triaging HTS hits. Both the models and the curated datasets are publicly available at https://liability.mml.unc.edu/.
PROTOCOL TABLE SEQUENCE No. (e.g., 1, 2, 3, etc.); PARAMETER (e.g., Cells, Incubation, Reagent, etc.); VALUE; DESCRIPTION. 1; Reagent; 4 uL; […]. 2; Compounds and control; 16 nL; Kalypsis pin tool (Wako USA) equipped with a 1536-well pin head. 3; Incubation; 1 hour. 4; Detection; Fluorescence, ViewLux microplate reader, 525 nm excitation, 598 nm emission. NOTES (numbers refer to Sequence numbers above) 1. Assays determining (E)-2-(4-mercaptostyryl)-1,3,3-trimethyl-3H-indol-1-ium (MSTI) reactivity were performed as previously described in the literature with modifications for the quick identification of compounds reacting with thiol. In brief, 4 uL of MSTI or positive control Acetyl-MSTI (final concentrations of 4 uM and 4 uM, respectively) in assay buffer (2% DMSO in 1X PBS pH 7.4) was dispensed into all wells of a 1536-well assay plate (solid-bottom black plate; Greiner Bio One, Monroe, NC). 2. A Wako Pin-tool (Wako Automation, Richmond, VA) was used to transfer 16 nL of compounds (consisting of 7-plates in qHTS format, final concentration range 18.3 nM to 114 uM) or control MLS001163887 (final concentration range 1.22 nM to 40 uM). 3. Plates were centrifuged (121xg, 15 seconds) and incubated for 1 hour at room temperature protected from light. 4. Samples were read for fluorescence (Ex/Em = 525(20)/598(25) nm) on a ViewLux CCD imager (PerkinElmer). Data were normalized to Acetyl-MSTI (0% activity) and MSTI (100% activity) and the resulting percent inhibition data were fitted to a 4-parameter Hill equation using NCATS in-house software.
Potency is read from the fitted curve at half-maximal effect.

Activity change, negative = inhibition, inactive:
O=C(Nc1cccc(Cc2ccccc2)c1)c1ccc(-c2cccc([N+](=O)[O-])c2)o1 -1.94%
O=C(CNC(=O)C(c1ccccc1)c1ccccc1)OCC(=O)c1ccc2ccccc2c1 122%
CSc1ncc(C(=O)NCc2ccccc2)c(-c2ccccc2)n1 33.3%
COc1ccc(OCc2nnc(-c3ccccc3)o2)cc1 77.2%
O=C(COCc1cc(-c2cccs2)on1)NCc1ccc(Cl)cc1 259%
COc1cccc(CN2CCCN(Cc3ccc(F)cc3)S2(=O)=O)c1 74.8%
COc1ccc(C)cc1NC(=O)CN1C(=O)COc2ccc(S(=O)(=O)NC3CCCC3)cc21 104%
CCOc1ccc(NC(=O)c2cnc(Nc3ccccc3OC)c3ccccc23)cc1 51.6%
Cc1ccc(OCCn2c(CCNC(=O)c3c(F)cccc3F)nc3ccccc32)cc1 19.3%
COc1ccc(C2Nc3ccccc3C(=O)N2CC(C)(C)C)cc1COc1ccc(NC(C)=O)cc1 (stereo not given) 43.5%
Cc1ccc(C)c(N2CCN(Cc3csc(C)c3)CC2)c1 15.4%
CCN(CC)c1ccc(-c2nc(-c3ccccn3)no2)cc1[N+](=O)[O-] -6.72%
CCCC12CN3CC(C)(CN(C1)C3c1ccc(CC)cc1)C2=O (stereo not given) 57.3%
CC1CC(C)CN(c2oc(-c3ccc(OCc4ccc(Cl)cc4)cc3)nc2C#N)C1 (stereo not given) 0.0837%
CCOC(=O)c1sc2cccc(F)c2c1S(=O)(=O)NCc1ccccc1Cl 64.2%
Cc1ccc(Cn2ccc(NC(=O)c3cc(-c4ccc(Cl)c(Cl)c4)on3)n2)cc1 175%
COc1ccc(CNC(=O)c2cc3sccc3n2Cc2ccc(C)cc2)cc1 31.5%
COc1ccc(CCn2c3c(c(=O)[nH]c2=S)CN(C(C)C)CN3)cc1OC 48.3%
Clc1ccccc1Cn1c(-c2cccs2)nc2ccccc21 76.1%
Cc1c(C(=O)Nc2ccc(-n3c(C)nc4ccccc4c3=O)cc2)cccc1[N+](=O)[O-] 104%
Cc1cc(C(=O)N2CCN(c3cccc(Cl)c3)CC2)c2c(C)nn(-c3ccccc3Cl)c2n1 11.2%
COc1ccccc1N1CCN(c2ncnc3c2cnn3-c2ccc(C)cc2)CC1 19.1%
COc1ccccc1C(CC(=O)Nc1ccc(F)cc1)c1ccccc1 (stereo not given) 283% [at 78.4 µM]
Cc1ccccc1C(=O)N1CCc2cc(-c3nc(NC(=O)Cc4ccccc4)sc3C)ccc21 83.2%
O=C(COc1ccccc1Cl)NCC1(N2CCOCC2)CCCCC1 34.9%
O=C(CSc1nccn1C1CCCC1)Nc1ccc(C(F)(F)F)cc1 40.6%
O=C(/C=C/c1ccc(O)cc1)OC[C@H]1O[C@@H](Oc2c(-c3ccc(O)cc3)oc3cc(O)cc(O)c3c2=O)[C@H](O)[C@@H](O)[C@@H]1O 5.52%
CCCC(N[C@@H](C)C(=O)N1[C@H](C(=O)O)C[C@@H]2CCCC[C@@H]21)C(=O)OCC (stereo not given in full) -0.232%
O=C(NCCc1ccccc1)C1CCC(CNS(=O)(=O)c2ccccc2)CC1 (stereo not given) 139%
CC(=O)O[C@H]1C[C@@H]2CC[C@@H]3[C@H](CC[C@@]4(C)[C@H]3C[C@H](N3CC[N+](C)(C)CC3)[C@@H]4OC(C)=O)[C@@]2(C)C[C@@H]1N1CC[N+](C)(C)CC1 38.3%
COC(=O)c1c(OCc2ccccn2)cc(=O)n2c1CCN(C(=O)c1n[nH]c3c1CCCC3)CC2 50.9%
CC(C)c1cnc2c(c1SCC(=O)Nc1cccc([N+](=O)[O-])c1)c(=O)n(C)c(=O)n2C 8.16%
O=C(O)c1ccccc1[N+](=O)[O-] 10.1%
Cc1cc(OC(=O)c2c(C)cc(O)cc2O)cc(O)c1C(=O)O 2.87%
Fc1ccc2c(c1)-c1nc(-c3ccccc3)cc(-c3ccccc3)c1CO2 138%
COC(=O)c1cc(NC(=O)c2ccc3c(c2)NC(=O)c2ccccc2S3)cc(C(=O)OC)c1 428%

Potency, active:
CCc1ccc2c(O)c3c(cc2c1C(=O)OC)C(=O)c1c(O)ccc(O)c1C3=O 386 nM
O=C1CCCc2[nH]c(=O)c(-c3nc(-c4cccc([N+](=O)[O-])c4)cs3)cc21 3860 nM
COc1ccc(-c2ccc(CCC(=O)O)n2-c2ccccc2O)cc1 4330 nM
O=S(=O)(O)c1ccc(N=Nc2cc(S(=O)(=O)O)c3ccccc3c2O)c2ccccc12 194 nM
